Bioassay records: PubChem BioAssay, The Scripps Research Institute Molecular Screening Center
The list is not random: actives were taken first. Their share in the collection is about 3.5%.
MITF inh: MITF inhibitors, primary screen, biochemical, AlphaScreen, human | 0.91% of 650,000 active | inhibition, % at 2.6 µM | AlphaScreen MITF homodimerization, bead proximity signal; in the data active = inhibition above about 50%;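 note: 0% = vehicle wells with protein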
TEAD-YAP inh: TEAD-YAP interaction inhibition, primary screen, TEAD-YAP interaction inhibitor project, luminescence, HEK-TIYL cells; TEAD-Gal4/YAP UAS-luciferase luminescence; inhibition, % at 9.12 µM; 1.4% of 640,000 active; AID 1259422, 2018; in the data active = inhibition above about 32%;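 note: 0% = median of test compound wells and 100% = reference inhibitor wells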
GPR151 ag: activators of human GPR151, primary screen, cell-based, PathHunter beta-arrestin, luminescence; G-protein coupled receptor 151 (Homo sapiens), Q8TDV0; PathHunter beta-arrestin GPR151 cells; activation, % at 11.2 µM; 1% of 650,000 active; in the data active = activation above about 4.9%;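 note: 0% = median of compound wells and 100% = cells with positive control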
Target sequence (Q8TDV0 whole entry, looked up): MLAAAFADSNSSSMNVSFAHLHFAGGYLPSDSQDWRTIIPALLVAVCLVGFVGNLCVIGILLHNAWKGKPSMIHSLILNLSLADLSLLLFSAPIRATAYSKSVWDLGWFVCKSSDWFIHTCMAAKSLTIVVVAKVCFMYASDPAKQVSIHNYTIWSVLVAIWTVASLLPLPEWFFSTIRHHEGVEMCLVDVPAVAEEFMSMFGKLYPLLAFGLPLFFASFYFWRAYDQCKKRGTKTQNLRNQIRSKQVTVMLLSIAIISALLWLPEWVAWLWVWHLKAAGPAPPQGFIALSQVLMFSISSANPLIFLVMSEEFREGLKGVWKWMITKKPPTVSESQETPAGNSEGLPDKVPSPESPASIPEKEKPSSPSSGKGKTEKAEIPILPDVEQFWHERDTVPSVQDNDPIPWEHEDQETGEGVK
FBW7 activator: FBW7 E3 ligase activators, primary screen, biochemical, AlphaScreen, human | F-box/WD repeat-containing protein 7 (Homo sapiens), Q969H0 | AlphaScreen FBW7–phospho-cyclin E peptide binding, activator screen | normalized activity (activation), % at 26.1 µM | 0.13% of 650,000 active | AID 1259310, 2017; in the data active = normalized activity above about 1.9%;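 note: purified mutant Fbw7 with reduced substrate affinity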
* = called active by the depositor.

SMILES	MITF inh	TEAD-YAP inh	GPR151 ag	FBW7 activator
COc1ccccc1Cc1noc(-c2ccc(C#N)cc2)n1	2	-25	0	0
N#C/C(=C\c1ccc(-c2cccc([N+](=O)[O-])c2)o1)C(N)=O	7	8	1	0
c1ccc(Oc2cccc(OCCCN3CCNCC3)c2)cc1	31	-13	2	0
Cc1ccc2c(c1)-c1c(ssc1=S)C(C)(C)N2C(=O)c1ccncc1	27	55*	-2	-1
N#C/C(=C/c1ccc(O)cc1)c1ccc(C#N)cc1	-7	45*	-3	0
CC(C)N(CCNc1ncnc2nc(Nc3ccccc3)[nH]c12)C(C)C	5	-7	-2	0
COc1cc(Nc2nc(-c3ccc(C(N)=O)cc3)nc3c2ncn3Cc2ccc(C(F)(F)F)cc2)cc(OC)c1OC	3	53*	1	0
Cc1sc(NC(=O)c2ccc(Cl)s2)c(C(N)=O)c1-c1ccc(F)cc1	8	36*	1	0
COc1cc(/C=C/c2ccc3cccc(OC(C)=O)c3n2)cc(OC)c1OC(C)=O	8	7	-1	0
Cc1ncn(-c2ccc(Nc3ncc4cccc(N5CCOCC5)c4n3)cc2)n1	1	48*	0	0
Cc1cc(C(=O)NN2C(=O)CSC2c2ccc(-n3ccnc3)cc2)c(C)o1 (stereo unspecified)	-6	-1	-1	0
CN(C)c1ccc(C2OCC3(CO2)SC(=O)NC3=O)cc1 (stereo unspecified)	11	12	-1	4.9*
OCCN(Cc1ccccc1)Cc1ccccc1Cl	14	-1	0	0
Cc1ccc(NC(=O)CN2Cc3ccccc3C2=O)cc1F	-23	-5	2	0
CCC(C)NS(=O)(=O)c1ccc(Cc2ccc(S(=O)(=O)NC(C)CC)cc2)cc1 (stereo unspecified)	6	34*	1	0
COc1ccc(CN2CCN(Cc3cc(OC)ccc3O)CC2)cc1	83*	-1	0	0
COc1ccc(CC2(CO)CCN(Cc3nc(-c4ccccc4)no3)CC2)cc1	-2	-7	1	0
Cc1ccc(-c2cc3ncc(C#N)c(-c4cccc(C)c4)n3n2)cc1	21	-1	-2	0
CCOc1cc(/C=C2\C(=O)ON=C2c2ccccc2)ccc1OC	58*	-10	-1	0
O=C(c1ccc2c(c1)N(Cc1ccccc1)C(=O)CS2)N1CCOCC1	0	11	0	0
COc1ccc(S(=O)(=O)Nc2cc(F)ccc2C)cc1	5	52*	-1	0
COc1ccc(-c2cnc(NCc3ccccc3OC)n2C)cc1	25	-4	0	0
Cc1ccc(S(=O)Cc2ccc(C(=O)N3CCN(c4ccccc4)CC3)o2)cc1 (stereo unspecified)	2	50*	0	0
CCOC(=O)c1c(C)[nH]c(C(=O)N/N=C\c2ccccc2)c1C	18	18	-1	0
O=[N+]([O-])c1ccc(O)cc1CN1CCN(C/C=C/c2ccccc2)CC1	1	5	1	0
SMILES	MITF inh	TEAD-YAP inh	GPR151 ag	FBW7 activator
CCN1CCN(CC(=O)Nc2ccc(C)cc2)C(=O)C1=O	7	-9	1	0
O=C(Cn1cc(C(=O)c2ccc(F)cc2)c(=O)c2ccccc21)Nc1ccc2c(c1)OCO2	2	-6	0	0
COc1ccc(NS(=O)(=O)c2ccc(-n3cccn3)cc2)cc1OC	6	40*	-1	0
CCOc1ccc(S(=O)(=O)Nc2ccc3oc(C)c(C(=O)OCCOC)c3c2)cc1	3	57*	-1	0
COCCNc1ccc2ncc(-c3cccc(C(C)=O)c3)n2n1	-5	7	3	0
c1ccc2[nH]c(CNc3nc(N4CCC(N5CCOCC5)CC4)nc4c3ncn4-c3ccsc3)nc2c1	4	54*	0	0
O=C(/C=C/c1ccccc1)OCCN1CCOCC1	9	0	0	1
COc1cc(Br)cc(/C=N/NC(=O)c2ccccc2O)c1O	36	72*	-1	0
Cc1sc(NC(=O)c2ccco2)c(C(c2cccnc2)N2CCCCC2)c1C (stereo unspecified)	2	41*	4	0
FC(F)(F)c1nc2ccccc2n1-c1nc(-n2c(C(F)(F)F)nc3ccccc32)nc(-n2c(C(F)(F)F)nc3ccccc32)n1	-2	1	-1	0
Cc1nc(SCc2ccc(CSc3n[nH]c(C)n3)cc2)n[nH]1	6	83*	-7	0
O=C(Cc1cnc2ncnn2c1)N1CCc2c([nH]c3ccccc23)C1c1ccccn1 (stereo unspecified)	10	35*	-1	0
O=C(Cn1c(=O)oc2ccccc21)Nc1ccnc2ccccc12	6	32*	1	0
Nc1ccc(-c2nc3cccnc3s2)cc1	-9	34*	-8	0
COc1ccc(CCNc2nc(-c3ccc(C(=O)NC4CC4)cc3)nc3c2ncn3CCN2CCCC2=O)cc1	6	39*	2	0
CC1=NN(c2ccccc2)C(=O)/C1=C(/c1ccccc1)N1CCOCC1	-5	40*	1	0
CCN1CCN(c2c(Cl)cccc2NC(=O)c2cccc3ccccc23)CC1	8	35*	2	0
Oc1c(Cl)cc(/C=N/n2cnnc2)cc1Cl	-4	9	1	0
CC(=O)c1c(C)oc2ccc(NS(=O)(=O)c3c(C)cc(C)cc3C)cc12	0	37*	2	0
OC(CN1C2=NCCN2c2ccccc21)c1ccc2c(c1)OCO2 (stereo unspecified)	0	55*	0	0
Cc1cc(C)c2sc(N3CCN(S(=O)(=O)c4cccs4)CC3)nc2c1	6	0	-1	0
CCC(=O)N(C)C(Cc1ccc(F)cc1F)C1CCN(C(=O)C2CCOC2)CC1 (stereo unspecified)	-3	-2	2	0
